Data on 39 molecules can be found in PubChem BioAssay (EPA / NIEHS).

The structures appear in SMILES notation. Several values for one entry are separate records, joined by “and”; a condition that tells them apart may be missing. Equal entries are not always repeated. More than one record can exist for a structure, and the calls need not agree. Activity calls are given as the source filed them. The calls were made as follows: active = hit-call score of the fitted dose curve at least 0.9, where 1 is the maximum; inactive = score below 0.9.

Read-out in this assay: urokinase plasminogen activator (uPA), PLAU (gene 5328)
The experiment in a line: BSK_KF3CT_uPA: BioMAP Diversity Plus: KF3CT Assay for urokinase plasminogen activator (uPA) Biomarker Activity (AID 2283075). As to conditions: primary human keratinocytes with fibroblasts; actives raise or lower the signal. The protocol: BSK_KF3CT is a cell-based, multiplexed-readout assay that uses keratinocytes and foreskin fibroblasts, a human skin primary cell co-culture, with measurements taken at 24 hours after chemical dosing in a 96-well plate.BSK_KF3CTA is an assay component measured in the BSK_KF3CT assay. It measures uPA antibody related to regulation of gene expression using ELISA technology.Data from the assay component BSK_KF3CTA was analyzed into 1 assay endpoint. This assay endpoint, BSK_KF3CTA, was analyzed with bidirectional fitting relative to DMSO as the negative control and baseline of activity. Using a type of binding reporter, gain or loss-of-signal activity can be used to understand changes in the signaling as they relate to the gene PLAU. Furthermore, this assay endpoint can be referred to as a primary readout, because this assay has produced multiple assay endpoints where this one serves a signaling function. To generalize the intended target to other relatable targets, this assay endpoint is annotated to the protease intended target family, where the subfamily is serine protease.
The levels of cell surface (or secreted, indicated by the prefix "s") biomarker endpoints were measured by ELISA. Overt cytotoxicity to cells in confluent adherent cultures (all systems other than the BT system) was assessed by measuring total protein levels using sulforhodamine B (SRB) staining in parallel cultures at the time of biomarker measurements, indicated as SRB endpoints. For proliferation assays for adherent cell types, individual cell types are cultured at sub-confluence and relative cell numbers quantified by SRB staining at time points optimized for each system (48 h: 3C and CASM3C systems; 72 h: BT and HDF3CGF systems; 96 h: SAg system). SRB was performed by staining cells with 0.1% SRB after fixation with 10% TCA and reading wells at 560 nm.Viability and proliferation of PBMC (T cells) was quantified by Alamar Blue reduction for the SAg and BT systems. For PBMC viability (referred to as PBMC Cytotoxicity within the assay endpoint names), cells were plated (75,000/well in a 96-well plate) and then chemical samples added for 1 h before addition of activators, SEB and TSST-1 (20 ng/mL final concentration each). Cells were incubated for 90 h. Then, Alamar Blue (20 uL/well) (Invitrogen, Cat DAL1100) was added for 6 h, and the plates were read with a fluorescence microplate reader at 546/580 nm (excitation/emission). For PBMC proliferation, cells were plated and activated as above but incubated for only 16 h prior to addition of Alamar Blue. Plates were read after 6 h.
Consider `NC(=O)C(F)(F)C(F)(F)C(F)(F)C(F)F`, for which the result was inactive.

As for `O=S(=O)(O)CCC(F)(F)C(F)(F)C(F)(F)C(F)(F)F`, the result was inactive.

`OC(O)C(F)(F)C(F)(F)F`: the outcome was inactive.

Turning to `CNS(=O)(=O)C(F)(F)C(F)(F)C(F)(F)C(F)(F)C(F)(F)C(F)(F)C(F)(F)C(F)(F)F`, the result was inactive.

Consider `OCC(O)CC(F)(F)C(F)(F)C(F)(F)C(F)(F)F` (stereo not given), for which the outcome was inactive.

Turning to `O=S(=O)(OCC(F)(F)F)C(F)(F)C(F)(F)C(F)(F)C(F)(F)F`, the AC50 is 9.13 µM (active) and the result was inactive.

As to `CCN(CC)c1ccc(N=Nc2ccccc2)cc1`, the outcome was inactive.

On to `CCN=C1C=CC(=C(c2ccc(N(CC)CC)cc2)c2ccc(N(CC)CC)cc2)c2ccccc21`, for which the AC50 is 2.62 µM (active) and 1.92 µM (active).

Turning to `NCC(F)(F)C(F)(F)C(F)(F)C(F)(F)C(F)(F)C(F)(F)C(F)(F)C(F)(F)F`, the result was inactive.

With `Nc1cc([N+](=O)[O-])cc(Cl)c1O`, the result was inactive.

Regarding `O=C(O)CCC(F)(F)C(F)(F)C(F)(F)C(F)(F)C(F)(F)C(F)(F)C(F)(F)F`, the outcome was inactive.

Regarding `O=C1C=CC(=O)N1c1ccc(Cc2ccc(N3C(=O)C=CC3=O)cc2)cc1`, the AC50 was 5.55 µM (active).

On to `NC(=O)C(F)(F)C(F)(F)C(F)(F)C(F)(F)C(F)(F)C(F)(F)C(F)(F)F`, for which the result was inactive.

Consider `COC(F)(C(F)F)C(F)(F)F` (stereo not given), for which the outcome was inactive.

With `CCN(CC)c1ccc2c(c1)Oc1cc(N(CC)CC)ccc1C21OC(=O)c2ccccc21`, the outcome was inactive.

Take `CCN(CC)c1ccc(C=O)c(O)c1`: the outcome was inactive.

Take `NC(O)(C(F)(F)F)C(F)(F)F`: the result was inactive.

For `CCN(CC)c1ccc(C=O)cc1`, the outcome was inactive.

On to `C[C@]12CC[C@H]3C(=CCc4cc(O)ccc43)[C@@H]1CCC2=O`, for which the outcome was inactive.

For `CCN(CCO)S(=O)(=O)C(F)(F)C(F)(F)C(F)(F)C(F)(F)C(F)(F)C(F)(F)C(F)(F)C(F)(F)F`, the result was inactive.

As to `Cc1ccc(O)c(-n2nc3ccccc3n2)c1`, the result was inactive.

Consider `OCCCC(F)(F)C(F)(F)C(F)(F)C(F)(F)C(F)(F)C(F)(F)C(F)(F)C(F)(F)F`, for which the AC50 was 14.9 µM (active) and 9.45 µM (active).

As for `OCC(F)(F)C(F)(F)C(F)(F)C(F)(F)C(F)(F)C(F)(F)C(F)(F)C(F)(F)CO`, the result was inactive.

Consider `Cc1cc(O)c(C(C)(C)C)cc1C(C)(C)C`, for which the AC50 was 3.78 µM (active).

In the case of `CO[Si](C)(CCC(F)(F)C(F)(F)C(F)(F)C(F)(F)C(F)(F)C(F)(F)F)OC`, the result was inactive.

Take `CN(C(=O)C(F)(F)C(F)(F)C(F)(F)F)[Si](C)(C)C`: the outcome was inactive.

For the molecule `O=C(O)CCC(F)(F)C(F)(F)C(F)(F)F`, the result was inactive.

For the molecule `Cc1cnccn1`, the outcome was inactive.

Take `FC(F)(F)C(F)(F)C(F)(F)C(F)(F)C(F)(F)C(F)(F)C(F)(F)CCI`: the outcome was inactive.

In the case of `C=CC(=O)OCC(F)(F)C(F)(F)C(F)(F)C(F)(F)C(F)(F)C(F)(F)C(F)(F)C(F)F`, the outcome was inactive.

Regarding `C[Si](Cl)(Cl)CCC(F)(F)C(F)(F)C(F)(F)C(F)(F)C(F)(F)C(F)(F)F`, the result was inactive.

In the case of `O=C(F)C1(F)C(F)(F)C(F)(F)C(F)(F)C(F)(F)C1(F)F`, the result was inactive.

Turning to `FC(F)(F)C(F)(F)C(F)(F)CC1CO1` (stereo not given), the outcome was inactive.

With `NC(=O)C(F)(F)C(F)(F)C(F)(F)C(F)(F)C(N)=O`, the outcome was inactive.

With `OCC(F)(F)C(F)(F)C(F)(F)C(F)(F)C(F)(F)C(F)(F)CO`, the outcome was inactive.

With `O=C(c1ccccc1)c1ccc(O)cc1O`, the outcome was inactive.

For the molecule `OCCCCC(F)(F)C(F)(F)C(F)(F)C(F)(F)F`, the result was inactive.

As to `OCC(F)(F)C(F)(F)C(F)(F)CO`, the result was inactive.

As for `O=C1c2c(O)ccc(Nc3ccc(CCO)cc3)c2C(=O)c2c([N+](=O)[O-])ccc(O)c21`, the result was inactive.

Broadly, the AC50 is the concentration giving half of the maximal activity seen.
